Test results published in article PMC4336329 (PLoS ONE, 2015).
Out of some 310,000 compounds screened, about 14,000 (4.5%) showed an effect of 50% or more. The effect is printed as a negative number. This is one part of a sample in which strong results are shown more often than they occur.

molecular target: human ether-à-go-go-related gene (hERG) potassium channel (human, UniProt Q12809); assay: primary screen, population patch clamp on CHO cells stably expressing hERG; higher = less effect of the substance
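Note: peak tail current of the secondary pulse compared with the same well before compound.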

human ether-à-go-go-related gene (hERG) potassium channel, sequence (Q12809 whole entry, looked up): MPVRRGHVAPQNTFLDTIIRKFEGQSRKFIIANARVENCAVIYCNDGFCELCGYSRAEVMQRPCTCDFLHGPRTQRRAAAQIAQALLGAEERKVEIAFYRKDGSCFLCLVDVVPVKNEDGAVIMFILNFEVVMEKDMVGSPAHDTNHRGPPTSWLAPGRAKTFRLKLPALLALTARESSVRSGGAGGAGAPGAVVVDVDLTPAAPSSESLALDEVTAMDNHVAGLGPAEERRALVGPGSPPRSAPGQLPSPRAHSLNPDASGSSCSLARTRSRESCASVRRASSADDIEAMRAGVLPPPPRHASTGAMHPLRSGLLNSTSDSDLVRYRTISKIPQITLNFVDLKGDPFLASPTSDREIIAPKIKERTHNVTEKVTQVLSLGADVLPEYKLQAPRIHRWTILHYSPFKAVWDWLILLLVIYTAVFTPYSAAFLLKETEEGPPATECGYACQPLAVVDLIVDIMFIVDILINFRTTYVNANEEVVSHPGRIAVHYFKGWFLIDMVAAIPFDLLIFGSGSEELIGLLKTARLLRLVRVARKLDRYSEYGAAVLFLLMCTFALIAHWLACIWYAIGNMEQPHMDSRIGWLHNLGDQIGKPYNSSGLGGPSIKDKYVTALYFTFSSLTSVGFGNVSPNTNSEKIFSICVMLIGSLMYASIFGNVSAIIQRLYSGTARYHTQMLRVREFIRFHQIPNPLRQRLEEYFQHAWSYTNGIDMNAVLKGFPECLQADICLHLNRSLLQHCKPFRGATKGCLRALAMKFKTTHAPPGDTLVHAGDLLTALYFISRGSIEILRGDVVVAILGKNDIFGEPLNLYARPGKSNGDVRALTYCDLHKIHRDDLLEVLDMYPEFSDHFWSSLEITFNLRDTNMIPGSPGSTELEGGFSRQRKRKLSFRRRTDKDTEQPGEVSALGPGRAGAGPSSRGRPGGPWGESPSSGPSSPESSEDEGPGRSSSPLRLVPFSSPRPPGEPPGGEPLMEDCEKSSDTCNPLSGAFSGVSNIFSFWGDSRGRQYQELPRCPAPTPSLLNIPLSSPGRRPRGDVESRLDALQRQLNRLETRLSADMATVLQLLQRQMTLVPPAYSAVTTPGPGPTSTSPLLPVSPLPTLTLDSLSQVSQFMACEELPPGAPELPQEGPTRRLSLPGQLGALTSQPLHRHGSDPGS

| SMILES | hERG current change (%, negative = inhibition) at 10uM |
| --- | --- |
| COc1ccc(OC)c(NC(=O)CCCCCn2nnc3ccccc3c2=O)c1 | -2.09% |
| O=C(N/N=C/c1ccco1)c1cc([N+](=O)[O-])cc([N+](=O)[O-])c1 | 6.85% |
| O=C(OCC(=O)N1CCN(C(=O)c2ccco2)CC1)c1ccccc1OCc1ccc(Cl)cc1 | -35.3% |
| COc1ccc(C(=O)N2CCC(n3nccc3NC(=O)C3CC3)CC2)cc1F | -26.8% |
| O=C(O)CCC(=O)NNC(=O)COc1cccc(Cl)c1 | 2.84% |
| O=C(NCc1cccnc1)C1CCN(C(=O)c2ccc(Cl)cc2Cl)CC1 | -10.8% |
| CCOC(=O)CCNC(=O)N1CCCC(C(=O)c2cc(C)c(OC)c(C)c2)C1 (centres unmarked) | 5.81% |
| COc1ccc(NS(=O)(=O)c2ccc(C)c(C(=O)NC3CCN(Cc4ccccc4)CC3)c2)cc1 | -51.1% |
| Cc1nnsc1C(=O)N1CCCC(N2CCN(c3ccc(F)cc3)CC2)C1 (centres unmarked) | -12.3% |
| COC(=O)Nc1ccc(S(=O)(=O)N2CCCCC2)cc1 | -4.21% |
| Cc1sc2ncnc(N3CCCCC3C)c2c1C (centres unmarked) | -13.6% |
| O=C(/C=C/c1ccc(OC(F)F)cc1)OCC(=O)N1CCN(C(=O)c2ccco2)CC1 | -71% |
| Cc1ccc(NCc2nnc(SCC(=O)Nc3cccc(O)c3)n2CC2CCCO2)c(C)c1 (centres unmarked) | -68.2% |
| COc1ccc(C(=O)NCC(=O)OCC(=O)N2N=C(c3ccc(Cl)cc3)CC2c2ccco2)cc1OC (centres unmarked) | -5.57% |
| COc1ccc(C(=O)NCC(=O)OCC(=O)NCCC2=CCCCC2)cc1 | -12.7% |
| CC(C)c1ccc(/C=N/NC(=O)C(=O)NCCCN2CCOCC2)cc1 | -20.6% |
| CC(C)Cc1nnc(NC(=O)C2CCN(C(=O)c3ccc(Cl)cc3)CC2)s1 | -29.2% |
| Fc1ccc(NC(=S)NCCc2ccc(Cl)cc2)cc1 | 1.47% |
| CC1CCCCN1S(=O)(=O)c1ccc(C(=O)N(CCCN(C)C)c2nc3ccc(Br)cc3s2)cc1.Cl (centres unmarked) | -37% |
| CCNS(=O)(=O)c1ccc(CCC(=O)N2CCN(c3cccc(Cl)c3)CC2)cc1 | -32.7% |
| COc1cccc(NC(=S)NCc2cccnc2)c1 | 8.76% |

| SMILES | hERG current change (%, negative = inhibition) at 10uM |
| --- | --- |
| Oc1ccc(N2CCN(c3ccnc4cc(Cl)ccc34)CC2)cc1 | -22.7% |
| CCOC(=O)n1c(=O)n(Cc2ccc(Cl)cc2Cl)c2ccccc21 | -3.22% |
| O=C(CCCC(=O)N1CCN(c2cccc(Cl)c2)CC1)c1ccccc1 | -44.2% |
| Cc1cccc2sc(NC(=O)C3CCN(C(=O)c4ccco4)CC3)nc12 | -71.6% |
| Cc1cc(NC(=O)CN2CCN(S(=O)(=O)c3ccc4ccccc4c3)CC2)no1 | -14.7% |
| Cc1ccc(Cn2nnnc2CN2CCC(NC(=O)c3ccc(Br)cc3)CC2)cc1 | -44.7% |
| CN(C)CCNC(=O)c1sc2nc(-c3ccccc3)cc(C(F)(F)F)c2c1N | -57.8% |
| Cc1nc2c(cc1C(=O)N/N=C/c1ccc([N+](=O)[O-])cc1)c(=O)n(C)c(=O)n2C | -12% |
| COc1ccc(NC2=CC(=O)CC(C)(C)C2)cc1 | 7.6% |
| CN1C(C(=O)NCc2ccc(OC(F)(F)F)cc2)CC2Cn3c(nc4cc5ccccc5cc43)C21 (centres unmarked) | -69.4% |
| Cc1nn(C)cc1C(C)NC(=O)c1cc(COc2cccc3cnccc23)on1 (centres unmarked) | 13.9% |
| CCN1CC(CN(C)Cc2nc(-c3ccc(C(F)(F)F)cc3)no2)CC1=O (centres unmarked) | -28.9% |
| COc1ccc(C(=S)N2CCOCC2)cc1OC(=O)c1ccc([N+](=O)[O-])cc1[N+](=O)[O-] | -52% |
| NC(=O)c1ccsc1NC(=O)CS(=O)(=O)c1ccc(F)cc1 | -68.2% |
| COc1ccccc1N1CCN(C(=O)c2sc3ncn(CC(=O)N4CCC(C)CC4)c(=O)c3c2C)CC1 | -29.3% |
| COC(=O)CCC(=O)NC(=S)Nc1cc(Cl)ccc1Cl | 10.5% |
| Cc1ccc(NC(=O)CSc2nnc(-c3cccnc3)n2-c2ccc(C)cc2)cc1 | -21.4% |
| COc1ccc(N(C(=O)c2cnsn2)C(C(=O)NC2CCCCC2)c2ccncc2)cc1 (centres unmarked) | -26.7% |
| O=C(c1cc(COc2ccc(-n3cncn3)cc2)on1)N1CCCC1 | -12% |
| Nc1nonc1OCCN1CCN(c2ccc([N+](=O)[O-])c3cccnc23)CC1 | -71.7% |
| CCC(=O)Oc1ccc(C(=O)Nc2ccccc2C(=O)NCC(C)C)cc1 | 15.6% |

| SMILES | hERG current change (%, negative = inhibition) at 10uM |
| --- | --- |
| COc1cccc(CN2CCNC(=O)C2CC(=O)N(C)CCC2CCOCC2)c1 (centres unmarked) | 8.75% |
| COc1ccccc1NC(=O)CN1CCN(CC(=O)Nc2ccc(F)cc2)CC1 | -79.2% |
| Cc1nn(S(=O)(=O)N2CCOCC2)c(C)c1Br | -0.162% |
| S=C(CN1CCCC1=S)N1CCOCC1 | 17.3% |
| O=C(Nc1ccc(Cl)cc1)c1ccc(CN2CCc3ccccc3C2)cc1 | 13.7% |
| O=C(Nc1ccccc1N1CCOCC1)c1ccc(S(=O)(=O)NCc2ccco2)cc1 | -15.7% |
| Cc1cccc(C)c1NC(=O)COC(=O)c1ccccc1O | 1.57% |
| COc1ccc(Cl)cc1NC(=O)C(C)Sc1nncn1C (centres unmarked) | 0.256% |
| CC(C)(C)C(=O)Nc1sc2c(c1C#N)CCCCC2 | 2.28% |
| O=C1CSc2ccccc2N1Cc1ccccc1F | -55.8% |
| C=CC[n+]1c(C)csc1Nc1cccc(Br)c1.[Br-] | -6.64% |
| Fc1ccc(CNCCc2ccc3c(c2)OCO3)cc1 | -3.52% |
| CCOC(=O)c1ccc(Nc2c(OCC)c(=O)c2=O)cc1 | -15.4% |
| CC1CCCCN1C(=O)C1CCN(S(=O)(=O)c2ccc(-n3cnnn3)cc2)CC1 (centres unmarked) | -61.5% |
| COc1ccc(OC)c(C2=CC(=O)C[C@H](c3ccc4c(c3)OCO4)C2)c1 | -10.6% |
| COc1ccccc1NC(=O)c1ccc(NC(=O)COC(=O)CC(NC(=O)c2ccccc2Cl)c2ccccc2)cc1 (centres unmarked) | 6.73% |
| COc1ccc(C(=O)Nc2ccnn2C2CCN(C(=O)c3cnsn3)CC2)cc1 | -11.5% |
| Cc1ccccc1NC(=O)CN1CCN(C(=O)c2ccco2)CC1 | -29.4% |
| COCC(=O)Nc1ccc(C(C)C)cc1 | -1.68% |
| O=C(COc1ccc(S(=O)(=O)N2CCOCC2)cc1)Nc1ccc(Cl)c(C(F)(F)F)c1 | -13.1% |
| O=C(NCCCn1ccnc1)/C(=C/c1ccco1)NC(=O)c1cccs1 | -53.2% |

| SMILES | hERG current change (%, negative = inhibition) at 10uM |
| --- | --- |
| CCOC(=O)CNC(=O)N(CCOC)CC1CCCN(C2Cc3ccccc3C2)C1 (centres unmarked) | -28.5% |
| Cc1ccc(S(=O)(=O)NC(CC(C)C)C(=O)N2CCN(C/C=C/c3ccccc3)CC2)cc1 (centres unmarked) | -21.3% |
| C=CCNC(=O)CC1C(=O)NCCN1Cc1ccc(-c2ccccc2)cc1 (centres unmarked) | -7.59% |
| Cc1nn(C)c(C)c1S(=O)(=O)N(CC(=O)NC1CCCCCC1)c1ccc(C(C)C)cc1 | -10.4% |
| CCCCC(=O)Nc1cc(N(C)C)nc2ccccc12 | -66.3% |
| COc1ccc(C2c3ccc4ccccc4c3Oc3ncn(CCO)c(=N)c32)cc1OC (centres unmarked) | -45.7% |
| CCOC(=O)c1c(NC(=O)CN2CCOCC2)sc2c1CCCC2=O | -6.33% |
| COc1ccc(N2CCN(C(=O)C3CCCN(S(=O)(=O)c4cccc5cccnc45)C3)CC2)cc1 (centres unmarked) | -32.1% |
| COC(=O)c1cc(Br)c(=O)n(CCc2ccc(F)cc2)c1 | -24.9% |
| CCc1cccc(NC(=O)CCCN2C(=O)C(c3ccccc3)Oc3cccnc32)c1 (centres unmarked) | -2.79% |
| COc1cccc(CC2(CO)CCCN(Cc3ccc(CN4CCCCC4)s3)C2)c1 (centres unmarked) | -22.1% |
| CCN(C(=O)COc1ccccc1)c1nnc(-c2cccnc2)s1 | 8.69% |
| CC1(C)CC(=O)C=C(c2ccc(I)cc2)C1 | -2.72% |
| Br.CCc1ccc(C2=CSC3=NCCN23)cc1 | -14.7% |
| Cc1ccc(OCC(=O)N2CCN(C3CCC(c4ccccc4)CC3)CC2)cc1.O=C(O)C(=O)O (centres unmarked) | -62.8% |
| Cc1cc(SCC(=O)N2CCN(C(=O)c3ccco3)CC2)c(C)cc1Br | -62.3% |
| CCCn1c(SCC(=O)c2ccc3c(c2)OCCO3)n[nH]c1=O | 22.6% |
| Cc1ccc(NC(=O)C(Cc2ccccc2)n2cccc2)cc1 (centres unmarked) | 3.37% |
| COc1cccc(NS(=O)(=O)c2cc3c(cc2C)NC(=O)CO3)c1 | -38.7% |
| COc1ccc(NCc2nnc(SCC(=O)Nc3ccc(OC)cc3OC)o2)cc1 | -9.35% |
